Laboratory results published in PubChem BioAssay (NCI).
This is part of a sample that, as a whole, favours compounds with a hit. Of some 83,000 tested, about 20% had one in any assay.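 Assay: single dose, 48 h. Readout: percent growth (0 = no net growth; negative = cell death). Active: <10.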 Unmarked numbers belong to inactive results. The source made the active and inactive calls.

What was measured:
Assay in all cases: NCI-60 one-dose screen, 48 h (100 = growth as untreated, 0 = no growth, -100 = all killed)
Conditions in all cases: 10 µM unless noted
HCT-15 colon = system: HCT-15 colon
HT29 colon = system: HT29 colon
SNB-75 CNS = system: SNB-75 CNS
SNB-19 CNS = system: SNB-19 CNS
U251 CNS = system: U251 CNS
PC-3 prostate = system: PC-3 prostate
SK-MEL-5 melanoma = system: SK-MEL-5 melanoma
UACC-62 melanoma = system: UACC-62 melanoma
LOX IMVI melanoma = system: LOX IMVI melanoma
SK-MEL-28 melanoma = system: SK-MEL-28 melanoma

| Compound | growth (HCT-15 colon) | growth (HT29 colon) | growth (SNB-75 CNS) | growth (SNB-19 CNS) | growth (U251 CNS) | growth (PC-3 prostate) | growth (SK-MEL-5 melanoma) | growth (UACC-62 melanoma) | growth (LOX IMVI melanoma) | growth (SK-MEL-28 melanoma) |
| --- | --- | --- | --- | --- | --- | --- | --- | --- | --- | --- |
| C=C1C(=O)O[C@H]2[C@H]1CC/C(COC(=O)NCc1[nH]nc3ccccc13)=C\CC[C@@]1(C)O[C@@H]21 | 5.35% (active) | -32.6% (active) | 64.9% | 67.8% | 27.5% | 28.8% | 25.7% | 16.5% | -17.2% (active) | 30.3% |
| CN(C)N1C(=O)c2c(Cl)c(Cl)c(Cl)c(Cl)c2C1=O | 109% | 107% | 92.7% | 108% | 102% | 99.2% | 101% | 104% | 96.8% | 112% |
| CCOC(=O)N1C2CCC(C2)N1C(=O)OCC | 106% | 107% | 71.6% | 100% | 99.1% | 105% | 104% | 98.2% | 99.7% | 97.4% |
| COc1ccc(-c2conc2-n2nc(-c3ccccc3)nc2-c2ccccc2)cc1 | 107% | 102% | 98.3% | 104% | 106% | 95.6% | 101% | 103% | 92.6% | 108% |
| O=C(NNC(=O)c1cccc(Cl)c1)c1ccccc1 | 114% | 104% | 99.4% | 119% | 100% | 91.1% | 101% | 123% | 105% | 119% |
| COc1ccc(NC(=O)c2sc3c(=O)[nH]c(C(F)(F)F)nc3c2C)cc1 | 104% | 103% | 93.7% | 112% | 98.6% | 90.5% | 106% | 98.9% | 101% | 109% |
| C=C1C(=O)O[C@H]2[C@H]1CC/C(COC(=O)NCc1cn(C)c3ccccc13)=C\CC[C@@]1(C)O[C@@H]21 | -45.8% (active) | -62% (active) | 50% | 54.2% | 0.165% (active) | 8.71% (active) | 10.6% | -41% (active) | -65% (active) | -14.6% (active) |
| CCOC(=O)C1C(=O)C=C(c2ccccc2)CC1c1sc(N(C)Cc2ccccc2)nc1Cl (stereo not given) | 94.3% | 91.2% | 89.1% | 89.7% | 92.7% | 76.4% | 92.7% | 61.4% | 88.2% | 109% |
| COc1cc(C2CC(c3ccc(C)cc3)=NN2C=O)ccc1Oc1nc2c(c(=O)n(C)c(=O)n2C)n1C (stereo not given) | 94.3% | 72.6% | 93% | 67.2% | 92.7% | 74.3% | 58.1% | 94.5% | 60.6% | 106% |
| Cc1c(C(N)=O)sc2ncn(CC(=O)NN=C3CCCCC3)c(=O)c12 | 109% | 90.5% | 102% | 104% | 99.5% | 122% | 106% | 99.9% | 103% | 118% |
| COc1cc(C2CC(c3ccc(C)cc3)=NN2C=O)ccc1Oc1ccnc2cc(Cl)ccc12 (stereo not given) | 97.4% | 92.3% | -36.1% (active) | 29.5% | 7.3% (active) | 85.3% | 97.1% | 55.8% | 76% | 101% |
| Nc1cc(C(=O)O)cc(C(=O)O)c1 | 111% | 97.2% | 99.2% | 111% | 108% | 96.8% | 108% | 104% | 115% | 115% |
| COc1cc(Nc2ncccc2/C=C/C(=O)c2cc(OC)c(OC)c(OC)c2)cc(OC)c1OC | 74.2% | 67.8% | 67.9% | 80.2% | 50.8% | 74.1% | 53.9% | 65.8% | 17.1% | 90.5% |
| CCC(=O)NC1=C(Cl)C(=O)C(NC(=O)CC)=C(Cl)C1=O | 101% | 106% | 107% | 115% | 92.8% | 91.4% | 96.3% | 102% | 66.6% | -1.93% (active) |
| CN(C)c1nc(-c2cccs2)n2nc(-c3ccco3)cc2n1 | 79.4% | 93.4% | 86.5% | 102% | 93.6% | 91.2% | 94.1% | 89.7% | 77.6% | 117% |
| COc1cc(C2CC(c3ccc(Cl)cc3)=NN2C(C)=O)ccc1Oc1ccnc2cc(Cl)ccc12 (stereo not given) | 91.9% | 28.2% | 33.2% | 70.7% | 43.8% | 58.3% | 67.8% | 60.5% | 37.9% | 55.1% |
| c1ccc2oc(-c3cnc4nonc4n3)cc2c1 | 107% | 96.3% | 76.6% | 88.8% | 103% | 92.7% | 98.4% | 79.6% | 94.6% | 120% |
| Cc1cc(-c2ccc(N=Nc3c(S(=O)(=O)O)cc4cc(S(=O)(=O)O)cc(O)c4c3O)c(C)c2)ccc1N=Nc1c(S(=O)(=O)O)cc2cc(S(=O)(=O)O)cc(O)c2c1O | 109% | 103% | 82.4% | 106% | 101% | 93.6% | 101% | 114% | 107% | 110% |
| C=CC(=O)N1CN(C(=O)C=C)CN(C(=O)C=C)C1 | 3.65% (active) | 26.2% | 60% | 107% | 88.9% | 90.8% | 71.5% | 74.3% | 71.4% | 72.7% |
| COc1ccccc1-[n+]1cc(-c2ccc(-c3ccccc3)cc2)n2c1CCCCC2 | 66% | 1.07% (active) | 16% | 11.7% | 10.6% | 1.3% (active) | -78.8% (active) | 2.5% (active) | 11.3% | 27.8% |
